± gives the standard deviation. The full ranking holds about 3,700 sequences; the median of “pre-steady-state target cleavage rate” is about 0.02, and the highest 2% start at about 0.23. Many of the other results were omitted from the sample, so the highest values are more common in it than they were.
tested on: MILI (PIWIL2) piRISC loaded with Kctd7 piRNA (26 nt); assay: pre-steady-state target cleavage rate (min^-1); MIWI and MILI are mouse PIWI proteins and EfPiwi is from a freshwater sponge; tags in brackets are library labels; higher = faster piRNA-guided slicing of the target; details: guide: Kctd7 piRNA 5'p-UGUUAAUCUCUCAGAGAAGGUGACAG; auxiliary factor: 500 nM mouse GTSF1
Experimental: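 Cleave-'n-Seq: a library of target RNAs (target site embedded in constant flanks, ACAGCATTCCGCGTTAGTGATATCCG... 5' flank; DNA-blocked outside the site) at 0.1 nM was incubated with 1 nM active mouse MILI or MIWI piRISC (synthetic 5'-monophosphorylated piRNA guide) with or without 500 nM mouse GTSF1 at 33 °C for 1 min to 16 h. Uncleaved targets were sequenced and normalised to non-target controls, and the pooled three trials were fitted to a burst-and-steady-state model to give the pre-steady-state cleavage rate (min^-1; k3 is constrained to at most 1e-4). Sequence is the target site only; target names encode pairing extent (gX:gY) and contiguous / 1-mismatch / 2-mismatch / bulge geometry. Fits with R² ≤ 0 are excluded.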

Sequence | pre-steady-state target cleavage rate
UAGUGUGUCACCUUCGUCUGAGAGAUUAACA | 0.088 ± 0.012
UAGUGACACACCUUCUCUGAGAGAUAUUCA | 0.0197 ± 0.0083
UAGUCUGUCACCUUCUCUGAGAGAUUACACA | 0.153 ± 0.022
UAGUGUGUCACCUUCUCUGAGAGUUAAACA | 0.146 ± 0.049
UAGUGACAGUGGAACUCUGAGAGUUAAACA | < 0.0001
UAGUCAGUCACCUUCUCUGAGAGAUUAAGA | 0.135 ± 0.024
UAGUGACACACCUUCUCUGAGAAAUUAACA | 0.219 ± 0.035
UAGUGUGCCACCUUCUCUGAGAGAUUAACA | 0.227 ± 0.023
UAGUGAGUGACCUUCUCUGAGAGAUAAACA | 0.0814 ± 0.021
UAGUGUGUCACCUUCUCUGUGAGUUUAACA | 0.0386 ± 0.0085
UAGUGAGUCACCUUCUCUGAGAUAUUAACA | 0.115 ± 0.017
UAGUGUGAUCACCUUCUCUGAGAGAUUAACA | 0.24 ± 0.018
UAGUGAGUACACCUUCUCUGAGAGAUUAACA | 0.237 ± 0.019
UAGUGUGUCACCUUCUCUGAGAGUAAAACA | 0.194 ± 0.057
UAGUCUGUCACCUUCUGUGAGAGUUUAACA | 0.0702 ± 0.016
UAGUGACACACCUUCUCUGAGAGAUUUAACA | 0.243 ± 0.023
UAGUGUGUCACCUUCUGUGUGAGAUUAACA | 0.0302 ± 0.004
UAGUGACACAACCUUCUCUGAGAGAUUAACA | 0.155 ± 0.018
UAGUGUGUCACCAACUCUGAGAGAUUUUGA | 0.00551 ± 0.0041
UAGUCUGUCACCUUCUCUAAGAGAUUAACA | 0.138 ± 0.0097
UAGUGAGUCACCUUCUCCGAGAGAUUAACA | 0.394 ± 0.084
UAGUCUGUCUCCUUCUCUGAGAGAUUAUGA | 0.0111 ± 0.0041
UAGUGUGUCACCUUCUCUGAGAGUUUUACA | 0.14 ± 0.046
UAGUGACAGACCGUCUCUGAGAGAUUAACA | 0.0355 ± 0.0065

Sequence | pre-steady-state target cleavage rate
UAGUGACAGUCCUUGUGUGAGAGAUUAACA | 0.0291 ± 0.0078
UAGUGACAGACCUACUCUGAGAGAUUUACA | 0.0238 ± 0.0093
UAGUCUGUCACCUUCUCUGAGAGACUAACA | 0.149 ± 0.027
UAGUGUGUCACCUUCUCUGAGAGAUUACA | 0.122 ± 0.036
UAGUGAGGUCACCUUCUCUGAGAGAUUAACA | 0.242 ± 0.016
UAGUGAGUCACCUUCACAGAGAGAUUAACA | 0.0664 ± 0.0081
UAGUGAGUCACCUUCUCUGAGAGAUUAAACA | 0.33 ± 0.049
UAGUCUGUCUCCUUCUCUGAGAGAUUAAGA | 0.054 ± 0.012
UAGUGACACACCUUCUCUGAGAGAUUCACA | 0.258 ± 0.057
UAGUGUGUCACCUUUCUGAGAGAUUAACA | 0.0596 ± 0.013
UAGUGACAGACCUUGUCUGACAGAUUAACA | 0.0121 ± 0.0036
UAGUGACUCACCUUCUCUGAGAGAUUAAA | 0.13 ± 0.031
UAGUGUGUCACCUACUCUGAGAGAUUAAGA | 0.1 ± 0.023
UAGUGUGUCACCUUCUCUGAGAGUUUAUGA | 0.0769 ± 0.038
UAGUGAGUCACCUUCUUCUGAGAGAUUAACA | 0.0918 ± 0.028
UAGUGACACACCUUCUCUGAGAGAUUACA | 0.0753 ± 0.023
UAGUGACACACCUUCUCUCAGACAUUAACA | 0.0383 ± 0.011
UAGUCUGUCACCUUCUCUCAGAGAUUAACA | 0.064 ± 0.0081
UAGUGUGUCACCUUCUCUGAGAGAUAACA | 0.0605 ± 0.02
UAGUGAGUCACCUUCUCUGAGAGAAUUAACA | 0.318 ± 0.059
UAGUGACACACCUUCUCUGAGAGAUUUUCA | 0.064 ± 0.02
UAGUGACAGAACCUUCUCUGAGAGAUUAACA | 0.0771 ± 0.01
UAGUGAGUGACCUUGUCUGAGAGAUUAACA | 0.0726 ± 0.014
UAGUCUGUCACCAUCUCUGAGAGAUUUACA | 0.124 ± 0.018

Sequence | pre-steady-state target cleavage rate
UAGUGUGUCACCUUCUCUGAGAGAGUAACA | 0.287 ± 0.056
UAGUGAGUCACCUUCUCUGAGAAAUUAACA | 0.132 ± 0.027
UAGUCUGACACCUUCUCUGAGAGUUUAACA | 0.109 ± 0.016
UAGUGACAGACCUUCUCUGAGAGGUUAACA | 0.221 ± 0.058
UAGUGAGUCACCUUCUCUGAGAGUUUAUGA | 0.275 ± 0.092
UAGUGACACAGCUUCUCUGAGAGAUAAACA | 0.0211 ± 0.0068
UAGUGACACACGAUCUCUGAGAGAUUAACA | 0.0352 ± 0.0045
UAGUGACACACCUUCAGUGAGAGAUUAACA | 0.0881 ± 0.016
UAGUGUGUCACCUUCUCUGAGAGAUUAACG [g2:g25:cont:t1G] | 0.267 ± 0.02
UAGUGAGUCACCUUCUCUGAGAGAUAUAACA | 0.347 ± 0.046
UAGUGAGUGACCUUCUCUGAGAGAUUAUGA | 0.0378 ± 0.011
UAGUGACAGACCUUCUCUGAGAGAUUCAACA | 0.177 ± 0.04
UAGUCUGUCACCUUCUCUGAGAGUAAAACA | 0.0676 ± 0.024
UAGUGACUCACCUUCUGUGACAGAUUAACA | 0.0678 ± 0.011
UAGUGUGUCACCUUCUCUGAGAGAUUAACA [g2:g25:cont:t1A] | 0.216 ± 0.015
UAGUGUGUCACCUUCUCAGAGACAUUAACA | 0.117 ± 0.025
UAGUCUGUCCACCUUCUCUGAGAGAUUAACA | 0.15 ± 0.018
UAGUGACUCACCUUCUCUGAGAGCUUAACA | 0.156 ± 0.022
UAGUGAGUCACCUACUCUGAGAGAUUUACA | 0.164 ± 0.053
UAGUGACUCACCUUCAGUGAGAGAUUAACA | 0.0471 ± 0.0078
UAGUGACAGACCUUCUCUGAGAGAUUAGCA | 0.0252 ± 0.013
UAGUGUGUGCACCUUCUCUGAGAGAUUAACA | 0.195 ± 0.021
UAGUGAGUCACCUUCUCUGAGAGAUUAACC [g2:g24:cont:t1C] | 0.192 ± 0.018
UAGUGAGUCCCCUUCUCUGAGAGAUUAACA | 0.214 ± 0.021

Sequence | pre-steady-state target cleavage rate
UAGUGACACAGGUUCUCUGAGAGAUUAACA | 0.0267 ± 0.0054
UAGUGUGUCACCUUCUCUGAGAGUAUAACA | 0.181 ± 0.072
UAGUGACAGACCUUCUCUGAGACGAUUAACA | 0.0176 ± 0.0081
UAGUGAGAUCACCUUCUCUGAGAGAUUAACA | 0.178 ± 0.015
UAGUGAGUCAGCUUCUCUGAGAGAUUAACA | 0.158 ± 0.013
UAGUGAGUCACCUUCUGAGAGAGAUUAACA | 0.074 ± 0.011
UAGUGUGUCACCUACUCUGAGAGAUUUUGA | 0.0414 ± 0.016
UAGUGAGUCACCUUGUCUGAGAGAUUUUGA | 0.0161 ± 0.0098
UAGUGACAGUCCUUCUCAGAGAGAUUUACA | 0.0138 ± 0.0054
UAGUCUGUCACCUUCUCUGAGAGAUUCAACA | 0.324 ± 0.061
UAGUGAGUCACCUGCUCUGAGAGAUUAACA | 0.169 ± 0.018
UAGUGAGUCACCUUCUCUGAGAGUUUUACA | 0.257 ± 0.078
UAGUGAGUCACCUUCUCAGAGAGAUUAACA | 0.173 ± 0.022
UAGUCUGUCACCUUCUCUGAGAGAUAAACA | 0.132 ± 0.022
UAGUGUGUCAGGUUCUCUGAGAGAUUAUGA | 0.00789 ± 0.0035
UAGUGUGUCACCUUCUCUGAGAGUUUAACA | 0.316 ± 0.078
UAGUGACAGUGCUUCUCUGAGACAUAAACA | < 0.0001
UAGUGAGUCACCUUCUCUGAGAGAUCAACA | 0.0788 ± 0.025
UAGUGAGUCACCUUCUCUCAGAGUUUAACA | 0.0248 ± 0.0099
UAGUCUGUCACCUUCUCUGAGAGAUCUAACA | 0.258 ± 0.054
UAGUCUGUCACCUUCUGCUGAGAGAUUAACA | 0.0816 ± 0.013
UAGUGACAGUCCUUCUCUGUGAGAUUAACA | 0.033 ± 0.0057
UAGUGACAGUGGAACACUGAGACAUUAACA | < 0.0001
UAGUGAGUCACCUUCUCUGAGAGAAAAACA | 0.0915 ± 0.023

Reference: the supplement of paper PMC10338343
